# In the supplement of paper PMC6555819:
# How the values were obtained:
# Experiment in all cases: PBM binding z-score (relative to random genomic background probes); higher = stronger binding; sequences stand for … in GC…GCGATTGACAGCGTAGAATGAAGG
# [1] = system: PPARg:RXRa DBDmut IVT, anti-RXR (DBD mutation: RXRa K156A/R161A, NR concentration 270 nM, RXRa partner concentration 90 nM)
# Summary of the method: (§1)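 Binding z-scores take random background probes as their reference. They come from custom Agilent 4×180K protein-binding microarrays incubated 1 h with ligand-free nuclear receptor dimers, with antibodies against each partner (one per run) detecting binding. Scanned fluorescence was regression-normalized.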
# [2] = system: PPARg:RXRa IVT, anti-PPARg (NR concentration 270 nM, RXRa partner concentration 90 nM)
# Summary of the method: as §1
# [3] = system: PPARg DBDmut:RXRa IVT, anti-PPARg (DBD mutation: PPARg1 K132A/R137A, NR concentration 270 nM, RXRa partner concentration 90 nM)
# Summary of the method: as §1
# [4] = system: PPARg DBDmut IVT, anti-PPARg (DBD mutation: PPARg1 K132A/R137A, NR concentration 270 nM)
# Summary of the method: as §1
# [5] = system: PPARg homodimer (NR concentration 180 nM)
# Summary of the method: as §1
# [6] = system: PXR:RXRa (NR concentration 270 nM, RXRa partner concentration 90 nM)
# Summary of the method: as §1
# [7] = system: PXR homodimer (NR concentration 270 nM)
# Summary of the method: as §1
# [8] = system: RARa:RXR (NR concentration 270 nM, RXRa partner concentration 90 nM)
# Summary of the method: as §1
# [9] = system: RARa homodimer (NR concentration 270 nM)
# Summary of the method: as §1
# [10] = system: RARb:RXRa (NR concentration 270 nM, RXRa partner concentration 90 nM)
# Summary of the method: as §1
Sequence,PBM binding z-score [1],PBM binding z-score [2],PBM binding z-score [3],PBM binding z-score [4],PBM binding z-score [5],PBM binding z-score [6],PBM binding z-score [7],PBM binding z-score [8],PBM binding z-score [9],PBM binding z-score [10]
AGTCACAGTTCACTAGGTAACGTAAGATTCAGCT,2.42,3.71,1.36,0.988,1.05,1.35,0.619,1.25,0.737,2.31
TCTGCTAGGTCAACGATGGTCAGCTTATCTGCTA,4.15,4.27,2.31,1.16,0.812,1.76,-0.682,2.5,-0.672,4.22
CCGACTGGGGCAAAGGTTACAATACTCAGTACGA,4.99,6.06,0.209,0.0744,1.56,2.63,-0.0818,4.23,0.27,2.55
TCATATAGGTAAAGGTGAAAGTAGAACGATATGA,4.02,4.56,2.33,2.14,1.55,1.08,-0.104,1.42,0.341,2.02
CGTCCAAGGTCAGTAGGTCAGTGAAAGCGACGTG,5.03,6.09,0.33,0.924,4.32,3.23,0.64,4.46,1.39,5
ATATCTAGGTAAAGTTCAGTGAAAGATCGATAGA,6.18,5.91,1.87,1.59,1.46,1.95,1.41,1.52,1.3,2.74
TCTAGCAGGCCAGAGGGTCACTCCAGAGGTACGG,0.669,0.586,-1.43,-1.75,0.69,1.08,-0.334,1.92,-0.787,1.89
ATCGCTAGGTAACCAAGTTCAGTGAATGCCGAAC,-0.05,0.465,-0.411,-0.436,-0.86,1.57,1.12,0.267,-0.716,0.753
ATCTCTAGGTAAAGATAGTTTAGTGAATGCAAAT,1.81,2.04,1.07,0.379,0.699,0.277,0.329,-0.0138,0.933,0.0107
AGAATGAAGTTAAGATCAGGGAAACAGAATACAT,-0.915,-0.265,0.14,0.809,-0.657,-0.19,0.0131,-0.474,0.347,-0.251
ACAGACAGGTGATGAGGGTAACTCAGGCTATCAT,-0.0163,0.685,-0.934,0.0306,0.543,0.296,-0.131,0.591,-0.698,0.496
CTTGCTAGGTCAATGGTCAGCTAAAGCAGCTCGC,5.14,4.93,-0.161,0.902,0.936,0.794,-0.623,1.83,-0.394,3.79
TAGCCTAGGTCATTCAGGGGCGAGTATAGAAAGC,1.58,3.05,0.363,0.38,1.3,4.17,-0.00215,3.55,0.172,3.89
TCTATTAGTTGATTAGAGCAACCGAAACAGCGGA,1.66,0.345,0.782,0.622,-0.0743,0.128,-0.0101,0.143,0.166,0.00144
ATCTCTAGGTAAGACTCAGTTCAATGAAGAACGC,1.88,1.16,1.2,1.44,1.39,2.1,2.69,1.34,1.4,0.797
TCGAGTAGGTCAGTCGGGGCATTCAGCCAACATA,4.8,4.74,0.141,-0.71,1.14,1.71,0.855,1.47,-0.53,3.03
ATCGAAAGGTCGTAGGTGAGTATACCCACCCGAA,-0.212,2.34,1.08,0.645,1.97,3.12,0.577,4.04,0.489,3.76
CTCGAAAGGTCGTGATCAGGTGAGTATACCAAAC,0.796,1.71,1.37,0.63,2.1,3.28,-0.0349,4.26,0.477,3.96
TCTTGTAGATCAACAGGAGGTCAAGAAAGATCGA,1.49,2.17,0.588,0.144,1.8,3.74,0.715,4.01,0.649,2.84
CCTACTGGGCCAAAGGTCATTAATTCCAATGCTC,5.16,6.79,0.543,0.388,4.75,5.26,2.61,5.93,2.26,4.25
CCTACTGGGCCAAGGTCACTGATCAGTCAAAGCA,4.22,4.98,-0.183,-0.598,2.26,3.02,0.241,3.49,0.0362,3.73
TAGCCTACGTCATTGGGCCAGTATAGTACGCATC,-0.24,0.164,-0.121,-0.0205,-0.852,-0.757,-0.796,-0.734,-0.851,-0.413
CCGACTGGGGCAGAAAGATTACCATACCATCCGG,1.53,0.903,-0.59,-1.13,-0.627,-0.737,-0.227,-0.36,-0.0256,0.0416
CCTAGCAGGCCAGGGTCACGCAAGCATTTCGCTT,-0.356,1.95,-1.04,-1.59,1.16,3.96,-0.56,4.99,-0.191,3.4
CGTGCAAGGTCAAGGTCAGTGAAAGAGACTCGAA,3.53,4.59,1.6,-0.363,4.25,4.99,1.2,5.11,2.15,5.53
